# SARS PLP yeast = SARS-CoV PLP inhibition in yeast. S. cerevisiae expressing SARS-CoV PLpro, growth rescue. Potency, µM (doses to about 32.9 µM), without a hit: top-dose activity, positive = growth rescue, actives largely listed as activators. 0.19% of 330,000 active. AID 485353; note: potency is the fitted concentration of half-maximal effect; 0% is about no effect; nearly all actives have a fitted effect of over 55% in size
# Pf growth 96h = inhibits malaria parasite growth, 96 h; P. falciparum luciferase reporter growth, 96 h; Potency, µM (highest dose often 28.7 µM), for the others: top-dose activity change, negative = inhibition, usual class: inhibitors; 6.9% of 320,000 active; AID 504834; active = well fitted inhibition curve with a large enough effect; inconclusive = small, poorly fitted or top-dose-only effect, or another doubt; inactive = no such curve, though single readings can be large or run the other way; note: potency is the fitted concentration of half-maximal effect; % is set by controls: 0 for no effect and ±100 for the full control effect
#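 Compounds incubated with erythrocytes infected by luciferase-expressing P. falciparum (2% hematocrit, 0.05% parasitemia final) for 96 hours, 37 C in 5% CO2. Growth inhibition scored as decreased luciferase luminescence.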
# Shiga inhibitor = blocks Shiga toxin action in Vero cells | Vero cells, Shiga toxin protein synthesis inhibition reporter | 9.2% of 290,000 active | AID 2315 | inhibition, % at 38.7 µM; in the data active = inhibition mostly above about 28%, no sharp cut-off; inactive = mostly below about 43%; note: 0% is about no effect
# CHX counter = counter-screen hit for Shiga toxin inhibitors, cycloheximide; 12% of 300,000 active; AID 2314; max response, %; cell reporter, cycloheximide protein synthesis inhibition counterscreen; in the data active = max response mostly above about 13%, no sharp cut-off; inactive = mostly below about 14%; note: read at 38.3 µM for the half of the compounds with a filed dose; 0% is about no effect
# NS1 inh = influenza NS1 inhibition. 0.4% of 270,000 active. Potency, µM (series often up to 46.1 µM), for the others: at the highest dose activity, positive = more growth; note: potency is the fitted concentration of half-maximal effect; actives are rising curves; nearly all actives have a fitted effect of over 50% in size
#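 Recovery from NS1-induced slow growth read by OD600 in budding yeast switched to galactose assay medium (pH 6.0, -URA) at 1:100 dilution. Compound 23 nl per well; the matching strain lacking NS1 serves as control.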
# Pf growth 48h = inhibits P. falciparum growth in the first generation, 48 h | AID 504832 | Potency, µM (highest dose often 28.7 µM), for the others: top-dose activity change, negative = inhibition, hits mostly inhibitors | P. falciparum luciferase growth in erythrocytes, 48 h | 5.9% of 310,000 active; active = well fitted inhibition curve with a large enough effect; inconclusive = small, poorly fitted or top-dose-only effect, or another doubt; inactive = no such curve, though single readings can be large or run the other way; note: potency is the fitted concentration of half-maximal effect; % is set by controls: 0 for no effect and ±100 for the full control effect
#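 Firefly luciferase activity from engineered P. falciparum reports growth; inhibitors lower the luminescent signal. Cultures contained 2% hematocrit erythrocytes at 0.1% final parasitemia.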
# Active calls of the source: *; i = inactive; ? = inconclusive; / = not tested or not shown. The list is not random: actives were taken first. Their share in the collection is about 21%. Unless noted, calls come from the whole dose curve.
SMILES,SARS PLP yeast,Pf growth 96h,Shiga inhibitor,CHX counter,NS1 inh,Pf growth 48h
CC(C)(C)c1ccc(CSc2ccc(S(=O)(=O)N3CCOCC3)cn2)cc1,-3.3%,?,/,/,/,10.4µM*
COc1ccc(NC(=O)COC(=O)Cc2coc3cc(OC)ccc23)c(OC)c1,-10.6%,/,/,/,/,/
COc1ccc(C(C)=O)cc1CS(=O)(=O)CC(=O)NCCc1c[nH]c2ccccc12,-8.5%,10.4µM*,/,/,/,5.22µM*
COc1ccc(-c2nsc(SCC(=O)NCc3ccc4c(c3)OCO4)n2)cc1,10.8%,79.8%,-12.3,-3.1,7.2%,36.7%
COc1ccc(C(=O)Nc2cc(C)on2)cc1S(=O)(=O)N1CC(c2ccccc2)CC1=O (centres undefined),-4.5%,73.1%,-2.4,4.3,/,?
CCC(=O)Nc1ccc(NC(=O)c2ccccc2)nc1,-1.2%,7.5%,70.4*,24.9*,0.1%,247.8%
CCOC(=O)c1cnc(-n2nc(C)cc2C)nc1NC1CCCCC1,-33.1%,-0.7%,-21.9,-4.3,-251.5%,1.65µM*
Cc1onc(C(=O)Nc2cccc(C(F)(F)F)c2)c1[N+](=O)[O-],-7.4%,-1.3%,21.9,26.8*,-6.8%,20.4%
CCOC(=O)N1CCN(C(=O)CNC(=O)c2nn(-c3ccc(OC)cc3)c(=O)c3ccccc23)CC1,0.7%,55.5%,20.8,17.8*,-4.7%,-5.2%
CC(C)S(=O)(=O)CC(=O)c1ccc(Cl)cc1,-1.6%,18.3%,-8.5,8.0,/,10.3%
O=C(CSc1ccc(-c2ccccn2)nn1)N1CCCCC1,-2.8%,-0.5%,72.1*,30.8*,/,71.8%
CCOC(=O)c1ccc(NC(=O)N2CCc3ccccc3C2)cc1,-10.0%,5.2%,18.6,30.3*,-50.4%,?
CS(=O)(=O)N1CCN(c2ccccc2[N+](=O)[O-])CC1,0.4%,25.6%,-3.8,-1.9,5.8%,58.4%
CCCCn1c(N)c(N(CCC(C)C)C(=O)CSc2nncn2-c2ccccc2)c(=O)[nH]c1=O,13.7%,56.3%,/,/,/,-3.7%
C[C@@H]1CN([C@@H](C)CO)C(=O)c2cc(NC(=O)Nc3ccccc3)ccc2O[C@H]1CN(C)C(=O)Nc1cccc2ccccc12,-5.9%,/,/,/,/,/
CCC(C)C(NC(=O)OC(C)(C)C)C(=O)NC1COC2CC(n3cc(C)c(=O)[nH]c3=O)OC12 (centres undefined),/,/,-4.7,-3.7,/,/
O=C(N/N=C/c1cccc(OC(=O)c2ccccc2Cl)c1)c1cccnc1,-7.9%,57.6%,49.1*,25.3*,-21.8%,-2.1%
CC(C)(c1ccccc1)c1ccc(OCCCNCCO)cc1,0.7%,2.08µM*,5.1,9.6,-2.1%,/
O=C(CCS(=O)(=O)c1cccc2nonc12)Nc1ccc(Br)cc1,3.6%,14.2%,18.0,1.5,13.1%,17.0%
O=C(c1ccccc1Br)N1CCCC(c2nc(-c3cccs3)no2)C1 (centres undefined),-12.5%,11.7%,113.8*,35.9*,/,6.8%
O=C(O)c1ccc(N/N=C/c2cn(Cc3ccc(F)cc3)c3ccccc23)cc1,-2.2%,79.3%,70.2*,29.5*,9.9%,24.1%
CN1C(=O)Cc2cc(S(=O)(=O)NCc3c(F)cccc3Cl)ccc21,1.4%,-29.1%,-2.5,-4.7,-1.0%,?
O=C(Nc1ccccc1)C1(c2ccccc2)CC1(Cl)Cl (centres undefined),-22.4%,1.65µM*,20.5,6.8,-29.8%,3.7µM*
O=C(CCN1C(=O)c2ccccc2C1=O)Oc1ccc2ccccc2c1,-6.1%,0.1%,-9.7,-6.7,-20.4%,0.2%
CCOCc1cnc(C)nc1NCC(=O)c1c(C)n(C)c2ccc(OC)cc12,-4.1%,-6.2%,5.0,-1.8,-4.8%,7.38µM*
SMILES,SARS PLP yeast,Pf growth 96h,Shiga inhibitor,CHX counter,NS1 inh,Pf growth 48h
COC(=O)[C@@]1(Cc2ccc(F)cc2)[C@H]2c3cc(C(=O)N4CCCC4)n(CCCNc4ncc(C(F)(F)F)cc4Cl)c3C[C@H]2CN1C(=O)c1ccccc1,-0.6%,?,8.4,-2.8,?,2.08µM*
C[N+]1(C)CCC(=C2c3ccccc3CC(=O)c3sccc32)CC1,3.3%,?,18.4,13.7,32.5%,?
COC(=O)c1ccc(NC(=O)C2C3C=CC(O3)C2C(=O)O)cc1 (centres undefined),-30.3%,-19.3%,29.7*,19.6*,-2.1%,33.2%
Cc1[nH]c(C)c(S(=O)(=O)N2CCN(c3cccc(Cl)c3)CC2)c1C(=O)N1CCCCC1,-6.3%,?,-1.7,14.6,9.3%,0.0%
CN(Cc1ccccc1F)c1nc(-c2cccnc2)nc2ccccc12,-12.5%,?,-6.5,-5.3,-52.8%,?
CC1Cc2ccccc2N1C(=O)CSc1ncc(-c2ccc(F)cc2)n1C (centres undefined),?,25.6%,74.9*,61.0*,19.6%,78.7%
O=C(OCCOc1cccc(Cl)c1)c1cc(S(=O)(=O)N2CCCCC2)ccc1N1CCOCC1,-0.2%,13.1µM*,/,/,/,?
CCCCNC(=O)CCC(=O)N1CCN(C(c2ccccc2)c2ccccc2)CC1,-6.1%,?,-12.5,-3.0,-8.5%,-25.0%
CC(C)CNC(=O)CSc1nnc(-c2ccc(Cl)cc2)n1N,-0.4%,?,-2.3,0.2,/,116.5%
COCCN1C=C(C(=O)OC)C(c2ccc(OC)c(OC)c2)C(C(=O)OC)=C1,2.0%,/,-2.3,-1.6,-10.4%,-8.6%
CN1C(=O)Cc2cc(S(=O)(=O)N3CCN(c4cccc(C(F)(F)F)c4)CC3)ccc21,-0.4%,?,-6.6,-5.0,5.9%,-17.7%
O=C(CSc1ccccc1)NN1C(=O)c2ccccc2C1=O,-0.7%,9.28µM*,-5.3,-2.4,10.5%,1.3%
Cc1cc(C)cc(NC(=S)N2CCC(NC(=O)C3CC3)CC2)c1,-19.0%,7.5%,4.9,-5.8,1.3%,12.0%
C/C(=N\Nc1ccccc1[N+](=O)[O-])c1ccccc1O,?,-13.8%,90.2*,40.7*,-6.5%,165.3%
COc1ccc(-c2nc(-c3ccc(Br)o3)no2)cc1OC,-7.8%,?,35.4*,19.0*,-70.9%,74.6%
CCO[C@H]1OC(C(=O)N2CCCCCCC2)=C[C@@H](c2ccccc2)[C@@H]1CCCO,0.4%,-19.1%,-10.5,-0.5,-1.0%,-3.1%
CN(C(=O)c1cc(COc2c(F)cccc2F)on1)C1CCOC1 (centres undefined),2.0%,3.2%,31.5,30.0*,11.4%,46.1%
NC(=S)N/N=C\c1c(OCc2ccccc2Cl)ccc2ccccc12,10.7%,42.2%,1.3,7.8,/,10.4µM*
N#CCC(=O)c1sccc1-n1cccc1,-10.6%,-22.5%,-12.4,7.0,/,22.8%
COc1cc(NC(=O)c2cc3c(Cl)nc4ccccc4c3s2)cc(OC)c1OC,28.6%,?,-12.5,5.6,12.3%,0.828µM*
CCOc1ccc2nc(NC(=O)CSc3ccc(Cl)cc3)sc2c1,-6.3%,/,39.2,18.5,-0.8%,?
O=C(NCC1COCCO1)c1cc(COc2c(F)cccc2F)on1 (centres undefined),0.2%,-18.7%,30.4,26.0*,-2.7%,12.2%
Cc1cc2nc(-c3ccc(SCC(=O)N4CCOCC4)nc3)[nH]c2cc1C,-2.1%,16.7%,70.3*,32.5*,2.2%,-88.6%
COc1ccc(-c2noc(C3CCCN(C(=O)Nc4ccccc4)C3)n2)cc1 (centres undefined),-0.5%,3.3%,-13.4,-3.8,4.7%,2.6%
